Test results published in PubChem BioAssay (NCATS).
Inconclusive results are not listed. The source made the active and inactive calls. Unless noted, calls come from the whole dose curve; as a rule, active = well fitted curve in either direction with a large enough effect (not every such curve was filed as active); inconclusive = small, poorly fitted or top-dose-only effect, or another doubt; inactive = flat fitted curve, though single readings scatter.

Legend:
[1] = target: Lysosomal acid glucosylceramidase (Homo sapiens) (UniProt P04062); assay: Glucocerebrosidase-p2 (AID 348; in the data active = potency below about 10 µM; note: potency is the fitted concentration of half-maximal effect); settings: purified GBA, blue fluorogenic substrate, 40 min
How it was run: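 Compounds titrated from 0.6 nM upwards against 0.2 nM enzyme in pH 5.9 citric acid/KH2PO4, taurocholate, tween-20; blue fluorogenic substrate 80 uM, 40 min room temperature, stopped and read Ex 365/Em 440 for AC50.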

[2] = AP1 Signaling Pathway (AID 357); settings: ME-180 AP-1-bla reporter, EGF-induced, beta-lactamase ratio, 5 h; at 7.69 µM (top of the series) unless noted; note: % is set by controls: 0 for no effect and ±100 for the full control effect
How it was run: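 Titration-series screen for positive or negative modulators of EC50 EGF-induced signaling in ME-180 cells carrying an AP-1-driven beta-lactamase reporter. After 5 hours at 37 degrees Celsius, CCF4 460nm/530nm emission ratio gave %Activity; AC50 values derived.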

[3] = target: Cytochrome P450 1A2 (Homo sapiens) (UniProt P05177); assay: p450-cyp1a2 (AID 410; calls by dose curve; note: potency is the fitted concentration of half-maximal effect); settings: recombinant CYP1A2, luciferin-ME demethylation, luminescence; series mostly up to 11.4 µM
How it was run: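 Human CYP1A2 (20nM) demethylated Luciferin-ME at its Km (100uM) in 100mM KPO4. After 10 min compound preincubation, NADPH regeneration ran the reaction 60 min at room temperature. Luciferin was read by luminescence, normalized to 57 uM furafylline.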

[4] = target: Glucocorticoid receptor (Homo sapiens) (UniProt P04150); assay: GR-GFP Redistribution (AID 450;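 active = compounds whose dose series gives a full or clear partial fitted curve of increased nuclear translocation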; note: potency is the fitted concentration of half-maximal effect); settings: U2OS GR-GFP nuclear translocation, laser cytometry, 2 h
[5] = target: Glucocorticoid receptor (Homo sapiens) (UniProt P04150); assay: GR-EFC Redistribution (AID 451; calls by dose curve; note: potency is the fitted concentration of half-maximal effect); settings: CHO-K1 GR-EFC translocation, beta-gal luminescence, 2 h
How it was run: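 CHO-K1 cells expressing nuclear EA and GR-ED fragments of b-gal; compounds titrated up to 46 uM final, 2 h at 37 C. GR nuclear translocation read as complemented b-gal luminescence after 1 h RT detection.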

[6] = target: Mitogen-activated protein kinase 10 (Mus musculus) (UniProt Q61831); assay: JNK3 AlphaScreen Assay (AID 530); settings: JNK3 lysate, c-Jun phosphorylation; series mostly up to 11.4 µM;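 note: kinase came from lysate of stimulated human HepG2 cells; signal reports phosphorylation of biotinylated GST-cJun 1-79 at Ser73 with 10 µM ATP; % is set by controls: 0 for no effect and ±100 for the full control effect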
How it was run: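 qHTS format: compounds tested as titrations against IL-1beta/TNF-alpha-activated HepG2 lysate JNK3 with biotin-GST-cJun substrate and 10 uM ATP at room temperature. Loss of anti-phospho-cJun AlphaScreen signal indicates inhibition.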

[7] = target: 3',5'-cyclic-AMP phosphodiesterase 4B (Homo sapiens) (UniProt Q07343); assay: qHTS Assay for Inhibitors of PDE-IV (AID 607; active = well fitted activation curve with a large enough effect in the main read-out, with a control signal flat, not every such curve was filed as active; note: % of control where 0% means no effect); settings: HEK293 ACTOne CNG channel cells, membrane potential fluorescence; series mostly up to 22.9 µM
How it was run: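 Live HEK293 cells with a modified cyclic nucleotide-gated (CNG) channel report intracellular cAMP via membrane-potential dye fluorescence (ex 535/em 590 nm). Endogenous PDE-IV was targeted. Compounds were tested at up to 22.9 uM final; RO 20-1724 100 uM served as control.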

[8] = target: Cytochrome P450 2C19 (Homo sapiens) (UniProt P33261); assay: qHTS Assay for Inhibitors and Substrates of Cytochrome P450 2C19 (AID 899; active = well fitted curve in the direction sought with a large enough effect; an effect the other way counts as inactive or inconclusive; note: potency is the fitted concentration of half-maximal effect; nearly all actives have a fitted effect of over 60% in size); settings: recombinant CYP2C19, luciferin-H EGE luminescence; series mostly up to 11.4 µM
How it was run: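 Luminescent read-out of luciferin formed from Luciferin-H EGE (10uM, equal to KM). Enzyme 5nM in 50mM KPO4; compound added, 10 min at 37C, then NADPH regenerating system for 60 min at 37C. Full inhibition defined by 57uM ketoconazole.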

[9] = Stat Signaling Pathway (AID 446); settings: ME-180 (cervical carcinoma) SIE beta-lactamase reporter, IL-6 stimulated, 5 h; at 7.69 µM (top of the series) unless noted;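 note: ME-180 cervical cancer cells given 40 pM IL-6 alongside compound; SIE-controlled beta-lactamase reporter measured as 460/530 nm FRET emission ratio; % is set by controls: 0 for no effect and ±100 for the full control effect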
How it was run: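 IL-6/STAT signaling read in ME-180 cells via an SIE beta-lactamase reporter. Stimulus was 40 pM IL-6 (its AC50) for 5 hrs, so both activation and inhibition register.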

[10] = target: Cytochrome P450 2C9 (Homo sapiens) (UniProt P11712); assay: qHTS Assay for Inhibitors and Substrates of Cytochrome P450 2C9 (AID 883; active = well fitted curve in the direction sought with a large enough effect; an effect the other way counts as inactive or inconclusive; note: potency is the fitted concentration of half-maximal effect; nearly all actives have a fitted effect of over 60% in size); settings: recombinant CYP2C9, luciferin-H luminescence, 60 min; series mostly up to 11.4 µM
How it was run: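 10nM CYP2C9 + 100uM Luciferin-H (=KM), 25mM KPO4; cpd 10 min 37C; NADPH regen, 60 min 37C; stop/detect with P450 Glo-Buffer 20 min; luminescence. Norm. to 57uM sulphaphenazole as full inhibition.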

[11] = target: Cytochrome P450 3A4 (Homo sapiens) (UniProt P08684); assay: qHTS Assay for Inhibitors and Substrates of Cytochrome P450 3A4 (AID 884; active = well fitted curve in the direction sought with a large enough effect; an effect the other way counts as inactive or inconclusive; note: potency is the fitted concentration of half-maximal effect; nearly all actives have a fitted effect of over 50% in size); settings: recombinant CYP3A4, Luciferin-PPXE luminescence; series mostly up to 57.1 µM
How it was run: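 20 nM human CYP3A4 with 25 uM Luciferin-PPXE (at KM) in 200 mM KPO4, preincubated 10 min with compound; NADPH regeneration started a 60 min RT reaction. Luciferin detected by luminescence, normalized to 57 uM ketoconazole as full inhibition.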

[12] = target: Cytochrome P450 3A4 (Homo sapiens) (UniProt P08684); assay: qHTS Assay for Activators of Cytochrome P450 3A4 (AID 885; active = well fitted curve in the direction sought with a large enough effect; an effect the other way counts as inactive or inconclusive; note: nearly all actives have a fitted effect of over 65% in size); settings: recombinant CYP3A4, Luciferin-PPXE luminescence, 60 min; series mostly up to 11.4 µM
How it was run: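 Quantitative HTS format: compounds preincubated with 20nM human CYP3A4 and Luciferin-PPXE substrate at KM, reaction started by NADPH regeneration, stopped after 60 min, luciferase luminescence read 20 min later.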

[13] = target: Cytochrome P450 2D6 (Homo sapiens) (UniProt P10635); assay: qHTS Assay for Inhibitors and Substrates of Cytochrome P450 2D6 (AID 891; active = well fitted curve in the direction sought with a large enough effect; an effect the other way counts as inactive or inconclusive; note: potency is the fitted concentration of half-maximal effect; nearly all actives have a fitted effect of over 60% in size); settings: recombinant CYP2D6, luciferin-ME EGE luminescence; series mostly up to 11.4 µM
How it was run: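 Human CYP2D6 (5 nM) with 30 uM Luciferin-ME EGE (at Km) in 100 mM KPO4, compound preincubated 10 min, then NADPH regeneration system for 60 min at room temperature. Luciferin read by luminescence; normalized to 1.43 uM quinidine.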

[14] = NFAT Signaling Pathway (AID 444); settings: Jurkat NFAT-bla M1, carbachol, beta-lactamase ratio, 5 h; at 7.69 µM (top of the series) unless noted;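 note: carbachol stimulus at about its EC50 of 1 µM final; % is set by controls: 0 for no effect and ±100 for the full control effect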
How it was run: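 Jurkat cells with NFAT-driven β-lactamase reporter and co-expressed M1 receptor, stimulated with carbachol (final 1 uM, ~EC50), compound titration, 5 h at 37 °C. CCF4 loaded 1 h at RT; 460/530 nm ratio gave %activity and AC50.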

[15] = target: ATP-dependent 6-phosphofructokinase (Trypanosoma brucei brucei) (UniProt O15648); assay: qHTS Assay to Find Inhibitors of T. brucei phosphofructokinase: hit validation (AID 492961; active = well fitted curve in the direction sought with a large enough effect; an effect the other way counts as inactive or inconclusive; note: % is set by controls: 0 for no effect and ±100 for the full control effect); settings: T. brucei PFK, ADP-Glo luminescence; series mostly up to 51.4 µM
How it was run: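 Luminescence from ADP-Glo reports ADP generated as T. brucei PFK (1.25 nM) phosphorylates 0.5 mM fructose-6-phosphate using 0.1 mM ATP. Reactions ran 45 min at room temperature, pH 8.0.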

[16] = qHTS profiling for inhibitors of Plasmodium falciparum proliferation (AID 504749; active = well fitted curve in the direction sought with a large enough effect; an effect the other way counts as inactive or inconclusive;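 note: 0% = DMSO vehicle and full inhibition = artemisinin control; nearly all actives have a fitted effect of over 60% in size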); settings: P. falciparum in erythrocytes, SYBR Green DNA, 72 h, at 28.7 µM (top of the series)
How it was run: (§1)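 Readout was DNA-dye fluorescence from lysed cultures, ex 485/em 535 nm. Parasitized red cells had grown 72 h with compound; data scaled between 0.29 uM artemisinin and DMSO wells and corrected using vehicle-only plates.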

AS120 = assay: as above; settings: P. falciparum in erythrocytes, SYBR Green DNA, 72 h; series mostly up to 28.7 µM
How it was run: as §1

ATS189 = assay: as above; settings: P. falciparum in erythrocytes, SYBR Green DNA, 72 h; series mostly up to 28.7 µM
How it was run: as §1

W2 = assay: as above; settings: P. falciparum in erythrocytes, SYBR Green DNA, 72 h; series mostly up to 28.7 µM
How it was run: as §1

Sequence of 3',5'-cyclic-AMP phosphodiesterase 4B (Homo sapiens) (Q07343 whole entry, looked up): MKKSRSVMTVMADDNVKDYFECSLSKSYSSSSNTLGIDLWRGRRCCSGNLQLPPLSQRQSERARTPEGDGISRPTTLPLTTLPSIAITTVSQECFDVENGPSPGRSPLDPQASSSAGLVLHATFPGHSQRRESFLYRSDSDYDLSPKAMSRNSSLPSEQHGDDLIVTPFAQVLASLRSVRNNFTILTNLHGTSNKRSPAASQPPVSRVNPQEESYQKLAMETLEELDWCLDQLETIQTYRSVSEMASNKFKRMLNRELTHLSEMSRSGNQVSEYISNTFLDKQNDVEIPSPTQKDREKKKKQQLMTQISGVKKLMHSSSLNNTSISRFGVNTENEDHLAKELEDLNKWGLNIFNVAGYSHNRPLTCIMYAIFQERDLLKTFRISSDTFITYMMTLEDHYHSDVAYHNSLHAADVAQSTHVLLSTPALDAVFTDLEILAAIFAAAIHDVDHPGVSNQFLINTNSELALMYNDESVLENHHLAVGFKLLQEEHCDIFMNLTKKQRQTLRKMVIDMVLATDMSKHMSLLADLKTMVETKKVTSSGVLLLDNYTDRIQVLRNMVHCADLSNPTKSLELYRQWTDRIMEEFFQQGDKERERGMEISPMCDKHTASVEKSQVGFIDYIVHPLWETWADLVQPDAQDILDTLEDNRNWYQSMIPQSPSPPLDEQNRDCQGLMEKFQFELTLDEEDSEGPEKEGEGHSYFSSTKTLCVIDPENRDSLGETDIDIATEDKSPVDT
Sequence of Lysosomal acid glucosylceramidase (Homo sapiens) (P04062 whole entry, looked up): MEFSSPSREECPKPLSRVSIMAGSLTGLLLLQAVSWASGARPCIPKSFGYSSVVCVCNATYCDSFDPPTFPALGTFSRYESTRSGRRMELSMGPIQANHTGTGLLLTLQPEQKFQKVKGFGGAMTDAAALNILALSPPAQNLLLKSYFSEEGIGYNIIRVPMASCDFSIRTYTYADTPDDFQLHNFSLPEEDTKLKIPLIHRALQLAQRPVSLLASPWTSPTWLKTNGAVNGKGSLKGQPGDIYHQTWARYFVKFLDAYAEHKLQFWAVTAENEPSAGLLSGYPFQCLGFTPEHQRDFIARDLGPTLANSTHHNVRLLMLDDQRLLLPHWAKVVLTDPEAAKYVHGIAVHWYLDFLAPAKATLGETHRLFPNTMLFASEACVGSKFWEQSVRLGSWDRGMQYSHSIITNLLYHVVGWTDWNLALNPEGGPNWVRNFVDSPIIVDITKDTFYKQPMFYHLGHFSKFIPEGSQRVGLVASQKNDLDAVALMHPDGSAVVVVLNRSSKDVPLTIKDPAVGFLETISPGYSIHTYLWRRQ
Sequence of Cytochrome P450 1A2 (Homo sapiens) (P05177 whole entry, looked up): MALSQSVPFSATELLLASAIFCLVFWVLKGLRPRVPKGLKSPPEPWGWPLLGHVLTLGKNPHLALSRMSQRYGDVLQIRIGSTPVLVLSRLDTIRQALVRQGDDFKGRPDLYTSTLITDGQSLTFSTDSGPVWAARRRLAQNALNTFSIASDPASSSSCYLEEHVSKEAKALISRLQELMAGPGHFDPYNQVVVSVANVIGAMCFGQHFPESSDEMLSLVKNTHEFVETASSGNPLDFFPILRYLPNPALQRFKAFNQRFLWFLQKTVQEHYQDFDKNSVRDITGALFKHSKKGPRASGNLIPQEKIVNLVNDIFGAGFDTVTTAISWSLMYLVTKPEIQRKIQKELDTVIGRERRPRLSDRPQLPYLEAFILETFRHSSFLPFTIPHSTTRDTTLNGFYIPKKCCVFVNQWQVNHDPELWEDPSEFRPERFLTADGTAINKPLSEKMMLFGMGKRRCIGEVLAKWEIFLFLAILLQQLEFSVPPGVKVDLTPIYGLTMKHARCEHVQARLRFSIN
Sequence of Cytochrome P450 2C19 (Homo sapiens) (P33261 whole entry, looked up): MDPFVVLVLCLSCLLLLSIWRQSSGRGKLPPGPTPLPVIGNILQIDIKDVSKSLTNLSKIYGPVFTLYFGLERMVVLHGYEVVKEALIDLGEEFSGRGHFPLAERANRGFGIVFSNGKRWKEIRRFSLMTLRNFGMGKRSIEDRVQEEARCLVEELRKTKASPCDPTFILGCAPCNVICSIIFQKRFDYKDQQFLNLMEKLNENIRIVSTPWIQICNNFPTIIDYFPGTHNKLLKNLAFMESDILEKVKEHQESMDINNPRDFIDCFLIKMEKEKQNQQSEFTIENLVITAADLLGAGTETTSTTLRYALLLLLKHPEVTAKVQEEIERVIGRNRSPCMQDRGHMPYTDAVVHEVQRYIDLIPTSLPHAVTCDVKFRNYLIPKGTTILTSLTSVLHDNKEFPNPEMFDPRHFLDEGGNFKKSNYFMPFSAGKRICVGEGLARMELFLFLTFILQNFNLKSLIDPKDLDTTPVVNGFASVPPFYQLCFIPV
Sequence of Cytochrome P450 3A4 (Homo sapiens) (P08684 whole entry, looked up): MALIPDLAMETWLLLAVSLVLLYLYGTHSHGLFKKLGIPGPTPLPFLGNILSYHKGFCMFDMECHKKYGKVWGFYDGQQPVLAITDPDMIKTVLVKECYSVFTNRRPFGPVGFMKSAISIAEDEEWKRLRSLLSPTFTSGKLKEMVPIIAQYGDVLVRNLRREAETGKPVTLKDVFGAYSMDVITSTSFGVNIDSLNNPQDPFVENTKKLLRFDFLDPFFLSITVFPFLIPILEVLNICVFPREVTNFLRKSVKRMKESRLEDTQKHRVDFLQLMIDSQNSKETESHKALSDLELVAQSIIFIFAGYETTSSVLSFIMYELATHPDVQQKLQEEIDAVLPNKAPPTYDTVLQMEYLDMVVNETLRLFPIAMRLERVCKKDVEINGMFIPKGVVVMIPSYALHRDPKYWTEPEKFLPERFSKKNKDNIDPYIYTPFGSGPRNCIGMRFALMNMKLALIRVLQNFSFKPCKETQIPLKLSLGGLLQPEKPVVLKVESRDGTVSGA
Sequence of Glucocorticoid receptor (Homo sapiens) (P04150 whole entry, looked up, the tested form may be a part): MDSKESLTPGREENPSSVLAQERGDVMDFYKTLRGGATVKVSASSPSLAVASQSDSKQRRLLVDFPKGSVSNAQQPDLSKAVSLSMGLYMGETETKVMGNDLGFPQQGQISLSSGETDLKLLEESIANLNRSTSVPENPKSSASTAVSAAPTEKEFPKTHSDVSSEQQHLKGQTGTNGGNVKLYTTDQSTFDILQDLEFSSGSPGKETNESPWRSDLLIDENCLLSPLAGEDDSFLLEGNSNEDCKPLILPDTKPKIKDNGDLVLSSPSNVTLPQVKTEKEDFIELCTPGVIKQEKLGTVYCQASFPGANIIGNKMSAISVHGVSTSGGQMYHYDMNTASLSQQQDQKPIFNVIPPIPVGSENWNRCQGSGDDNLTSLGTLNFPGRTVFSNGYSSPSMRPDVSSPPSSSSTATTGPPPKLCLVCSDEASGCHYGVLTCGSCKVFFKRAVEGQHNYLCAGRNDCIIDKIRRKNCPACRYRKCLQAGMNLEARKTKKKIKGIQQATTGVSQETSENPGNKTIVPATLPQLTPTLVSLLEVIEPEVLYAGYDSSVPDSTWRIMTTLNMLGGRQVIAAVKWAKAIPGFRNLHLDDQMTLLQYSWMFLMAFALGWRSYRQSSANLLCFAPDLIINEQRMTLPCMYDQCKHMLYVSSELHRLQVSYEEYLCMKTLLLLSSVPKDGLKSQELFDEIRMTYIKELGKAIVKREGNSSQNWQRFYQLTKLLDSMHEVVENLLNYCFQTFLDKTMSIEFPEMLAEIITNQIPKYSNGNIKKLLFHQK
Sequence of Cytochrome P450 2C9 (Homo sapiens) (P11712 whole entry, looked up): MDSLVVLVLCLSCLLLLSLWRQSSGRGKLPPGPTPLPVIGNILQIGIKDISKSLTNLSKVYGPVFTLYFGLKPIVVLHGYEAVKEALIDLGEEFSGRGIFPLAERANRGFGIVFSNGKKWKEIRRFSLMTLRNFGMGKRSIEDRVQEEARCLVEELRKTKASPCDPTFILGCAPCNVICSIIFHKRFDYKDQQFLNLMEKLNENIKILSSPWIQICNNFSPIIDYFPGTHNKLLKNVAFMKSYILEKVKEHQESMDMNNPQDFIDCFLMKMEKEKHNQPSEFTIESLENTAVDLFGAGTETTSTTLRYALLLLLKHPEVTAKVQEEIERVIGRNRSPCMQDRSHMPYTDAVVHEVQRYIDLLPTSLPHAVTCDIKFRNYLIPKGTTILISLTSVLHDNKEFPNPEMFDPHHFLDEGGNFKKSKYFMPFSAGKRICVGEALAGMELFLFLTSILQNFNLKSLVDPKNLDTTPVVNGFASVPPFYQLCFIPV
Sequence of Cytochrome P450 2D6 (Homo sapiens) (P10635 whole entry, looked up): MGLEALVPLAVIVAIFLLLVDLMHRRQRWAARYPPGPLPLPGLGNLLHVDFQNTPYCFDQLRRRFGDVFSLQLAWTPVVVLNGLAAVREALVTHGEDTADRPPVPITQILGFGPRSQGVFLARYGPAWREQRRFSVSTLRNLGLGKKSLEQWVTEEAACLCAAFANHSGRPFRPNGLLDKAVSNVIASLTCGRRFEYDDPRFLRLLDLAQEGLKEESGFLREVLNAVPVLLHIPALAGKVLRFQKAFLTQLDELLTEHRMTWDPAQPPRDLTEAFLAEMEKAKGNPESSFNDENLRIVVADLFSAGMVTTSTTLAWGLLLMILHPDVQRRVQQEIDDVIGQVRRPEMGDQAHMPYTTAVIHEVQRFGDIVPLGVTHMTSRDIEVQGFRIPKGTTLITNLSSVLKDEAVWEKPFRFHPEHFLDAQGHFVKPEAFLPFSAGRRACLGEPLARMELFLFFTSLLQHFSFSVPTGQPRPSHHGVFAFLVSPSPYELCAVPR

COc1cc(O)c2c(O)c3c(c4c2c1[C@@]1(C4)C(C)=CCCC1(C)C)[C@H](O)[C@@]1(O)CC(=O)C(C(N)=O)=C(O)[C@]1(O)C3=O
active: Potency [3] 3.16 µM | Potency [8] 2.51 µM
inactive: Potency [1] > 11.4 µM | activity change, negative = inhibition [2] -27.8% | Potency [4] > 46 µM | Potency [5] > 9.22 µM | Potency [6] | Potency [7]

c1ccc(SC(Sc2ccccc2)c2ccc3c(c2)OCO3)cc1
active: Potency [3] 0.501 µM | Potency [10] 3.16 µM | Potency [11] 2.51 µM | Potency [13] 3.16 µM | Potency [8] 0.0316 µM
inactive: Potency [1] > 11.4 µM | activity change, negative = inhibition [2] -9.51% | activity, negative = inhibition [9] -12% | Potency [4] > 46 µM | Potency [6] | Potency [7] | Potency [12]

CC(C)Cn1cnc2c(SCc3ccc(Cl)cc3Cl)nc(N)nc21
active: Potency [3] 1.26 µM | Potency [11] 3.98 µM | Potency [8] 2 µM
inactive: Potency [1] > 11.4 µM | activity change, negative = inhibition [2] -27.8% | Potency [4] > 46 µM | Potency [5] > 9.22 µM | Potency [6] | Potency [7] | Potency [12]

COc1ccc(-c2nc3cnc(OC)nc3n(Cc3cccs3)c2=O)cc1
inactive: Potency [1] > 11.4 µM | activity change, negative = inhibition [2] 20.7% | activity change, negative = inhibition [14] 8.9% | activity, negative = inhibition [9] 14.3% | Potency [4] > 9.22 µM | Potency [5] > 46 µM | Potency [6]

CC1(C)S[C@@H]2[C@H](NC(=O)Cc3ccccc3)C(=O)N2[C@@H]1C(=O)O
inactive: Potency [1] > 11.4 µM | activity change, negative = inhibition [2] 11.5% | activity change, negative = inhibition [14] 4.82% | activity, negative = inhibition [9] -4.4% | Potency [4] > 46 µM | Potency [5] > 9.22 µM | Potency [6] | Potency [7] | outcome [15] | activity, negative = inhibition ([16]; parasite line A) 2.23% | activity, negative = inhibition ([16]; parasite line B) 9.91% | Potency (AS120) | Potency (ATS189) | Potency (W2)

Cc1ccc(C2=Nc3ccccc3S[C@@H](c3cccc([N+](=O)[O-])c3)C2)cc1
inactive: Potency [1] > 11.4 µM | activity change, negative = inhibition [2] -7.9% | activity, negative = inhibition [9] -8.15% | Potency [4] > 46 µM | Potency [6] | Potency [7] | Potency [12]
active: Potency [3] 2 µM | Potency [11] 3.98 µM | Potency [8] 3.98 µM

O=C(c1cc(Br)ccc1O)c1cc(Br)ccc1O
inactive: Potency [1] > 11.4 µM | activity change, negative = inhibition [2] -21.4% | activity, negative = inhibition [9] -28% | Potency [4] > 46 µM | Potency [6] | Potency [7]
active: Potency [3] 1 µM | Potency [8] 0.199 µM
